Inconclusive results are not listed. A call without a number means that no potency is given here. Unmarked numbers belong to inactive results. Active and inactive are the calls of the source. The call rests on the fitted dose curve; in most records, active means well fitted inhibition curve with a large enough effect; inconclusive means small, poorly fitted or top-dose-only effect; inactive means flat fitted curve, though single readings scatter. Bridge positions count the residues as written; N and C are the ends. Square brackets hold non-standard residues; d marks the D form. Peptide text beside a SMILES is read from it. ξ: configuration not given here. d(hArg(Et2)) = CCN=C(NCC)NCCCC[C@@H](N)C(=O)O; hArg(Et2) = CCN=C(NCC)NCCCC[C@H](N)C(=O)O; Phe(4-Cl) = N[C@@H](Cc1ccc(Cl)cc1)C(=O)O; ξ2Nal = NC(Cc1ccc2ccccc2c1)C(=O)O; 3Pal = N[C@@H](Cc1cccnc1)C(=O)O; Orn = NCCC[CH](N)C(=O)O; ξP = O=C(O)C1CCCN1; Mpa = O=C(O)CCS
Key:
[1] = target: Glutathione peroxidase 1 (Homo sapiens) (UniProt P07203); test: Primary qHTS Assay for Inhibitors of Recombinant Selenoprotein Glutathione Peroxidase 1 (GPX1) (AID 1845191)
Chain of Glutathione peroxidase 1 (Homo sapiens) (P07203 whole entry, looked up): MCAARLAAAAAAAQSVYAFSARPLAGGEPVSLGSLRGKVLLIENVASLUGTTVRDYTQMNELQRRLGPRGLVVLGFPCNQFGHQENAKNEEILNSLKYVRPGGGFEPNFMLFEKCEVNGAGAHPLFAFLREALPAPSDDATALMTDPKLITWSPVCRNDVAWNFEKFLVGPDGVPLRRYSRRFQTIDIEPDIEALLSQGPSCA
Outline: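 Recombinant GPX1 (10 nM final) was preincubated with compound for 30 min at room temperature, then reacted with 1 mM GSH, 0.5 mM CHP, 0.5 mM NADPH and 100 nM glutathione reductase; NADPH fluorescence (340/450 nm) was read at 0 and 15 min.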

[2] = target: Phospholipid hydroperoxide glutathione peroxidase GPX4 (Homo sapiens) (UniProt P36969); test: Primary qHTS Assay for Inhibitors of Recombinant Selenoprotein Glutathione Peroxidase 4 (GPX4) (AID 1845192); on activity change, negative = inhibition: series mostly up to about 50 µM
Chain of Phospholipid hydroperoxide glutathione peroxidase GPX4 (Homo sapiens) (P36969 whole entry, looked up): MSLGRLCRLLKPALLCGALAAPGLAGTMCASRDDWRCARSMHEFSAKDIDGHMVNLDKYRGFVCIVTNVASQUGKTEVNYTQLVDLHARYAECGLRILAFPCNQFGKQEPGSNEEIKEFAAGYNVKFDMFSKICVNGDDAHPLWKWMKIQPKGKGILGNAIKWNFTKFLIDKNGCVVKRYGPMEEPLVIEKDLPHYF
Outline: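 GR-coupled readout: 100 nM GR, 1 mM GSH, 0.5 mM NADPH; NADPH fluorescence (ex 340/em 450 nm) read at t=0 and after 15 min RT. GPX4 200 nM, preincubated 30 min with compound; substrate 0.5 mM CHP.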
Further: nearly all actives have a fitted effect of over 65% in size.
Potency means the concentration at half of the fitted maximal effect.

**Q.** How did the Potency [1] turn out when `CCOc1ccc(CC2NC(=O)CCSSCC(C(=O)N3CCCC3C(=O)NC(CCCN)C(=O)NCC(N)=O)NC(=O)C(CC(N)=O)NC(=O)C(C(C)O)NC(=O)C(C(C)CC)NC2=O)cc1` (stereo unspecified) ([Mpa]Y(Et)ITNCP[Orn]G-NH2; disulfide 1-6; configuration not given here) was run?
**A.** The Potency was “inactive”.

**Q.** For `CO[C@H]1/C=C\O[C@@]2(C)Oc3c(C)c(O)c4c(O)c(c5c(c4c3C2=O)=NC2(CCN(CC(C)C)CC2)N=5)NC(=O)/C(C)=C\C=C/[C@H](C)[C@H](O)[C@@H](C)[C@@H](O)[C@@H](C)[C@H](OC(C)=O)[C@@H]1C`, which Potency [1] is on record?
**A.** The Potency was “inactive”.

**Q.** With `Cc1ccc2nc(-c3ccc(Cl)c(NC(=O)c4ccc5c(c4)OCCO5)c3)oc2c1` as the molecule, how does the Potency [1] read?
**A.** The Potency was “inactive”.

**Q.** For `Cc1cc(-c2nc3ncccc3o2)ccc1NC(=O)COc1ccc(C(C)(C)C)cc1`, which Potency [1] is on record?
**A.** The Potency was “inactive”.

**Q.** With `COc1cc2oc(-c3ccccc3)cc(=O)c2c(OC)c1OC` as the molecule, how does the Potency [1] read?
**A.** Its Potency is “inactive”.

**Q.** For `C=C1/C(=C\C=C2/CCC[C@@]3(C)C2CC[C@@H]3[C@H](C)/C=C\[C@@H](O)C2CC2)C[C@@H](O)C[C@@H]1O` (stereo partly specified), which Potency [1] is on record?
**A.** Its Potency is “inactive”.

**Q.** For `COc1ccccc1Nc1nc(-c2sc(NC(C)=O)nc2C)cs1`, which Potency [1] is on record?
**A.** Its Potency is 20.2 µM (active).

**Q.** Which Potency [1] does the source give for `CCNC(=NCCCC[C@H](NC(=O)[C@H](CC(C)C)NC(=O)[C@@H](CCCCN=C(NCC)NCC)NC(=O)[C@@H](Cc1ccc(O)cc1)NC(=O)[C@@H](CO)NC(=O)[C@H](Cc1cccnc1)NC(=O)[C@H](Cc1ccc(Cl)cc1)NC(=O)C(Cc1ccc2ccccc2c1)NC(C)=O)C(=O)N1CCCC1C(=O)N[C@H](C)C(N)=O)NCC` (stereo partly specified) (Ac-[ξ2Nal][Phe(4-Cl)][3Pal][dS][dY][d(hArg(Et2))]L[hArg(Et2)][ξP][dA]-NH2) here?
**A.** The Potency was “inactive”.

**Q.** With `COc1ccc(C[C@H](NC(=O)[C@H](C)NC(=O)CN2CCOCC2)C(=O)N[C@@H](Cc2ccccc2)C(=O)[C@@]2(C)CO2)cc1` as the molecule, how does the Potency [1] read?
**A.** Its Potency is “inactive”.

**Q.** Which Potency [1] does the source give for `CS(=O)(=O)n1cc2c(n1)CN([C@H]1CO[C@H](c3cc(F)ccc3F)[C@@H](N)C1)C2` here?
**A.** The Potency was “inactive”.

**Q.** `Oc1c(C(c2ccccc2)N2CCOCC2)sc2nc(-c3ccco3)nn12` (stereo unspecified) was tested. Which Potency [1] did it give?
**A.** The Potency was “inactive”.

**Q.** For `O=C(NCC(=O)N1CCCCC1)Nc1ccc2nnsc2c1`, which Potency [1] is on record?
**A.** The Potency was “inactive”.

**Q.** With `CCCC(=O)O[C@]1(C(=O)COC(C)=O)CC[C@H]2C3C[C@H](F)C4=CC(=O)C=C[C@]4(C)[C@@]3(F)[C@@H](O)C[C@@]21C` (stereo partly specified) as the molecule, how does the Potency [1] read?
**A.** The Potency was “inactive”.

**Q.** What about the Potency [2] of the same molecule?
**A.** The Potency was “inactive”.

**Q.** `CC(C)OC(=O)CCC/C=C\C[C@@H]1[C@@H](/C=C/[C@@H](O)COc2cccc(C(F)(F)F)c2)[C@H](O)C[C@@H]1O` was tested. Which Potency [1] did it give?
**A.** Its Potency is “inactive”.

**Q.** And the Potency [2]?
**A.** Its Potency is “inactive”.

**Q.** `C[N+](C)(C)CCOP(=O)([O-])OP(=O)(O)OC[C@H]1OC(n2ccc(N)nc2=O)[C@H](O)[C@@H]1O` (stereo partly specified) was tested. Which outcome [1] did it give?
**A.** The outcome was “inactive [at 0.4 µM]”.

**Q.** And the activity change, negative = inhibition [2]?
**A.** The activity change, negative = inhibition was 0.205% [at 0.409 µM].

**Q.** `CCC(C)CC(C)CCCCCCCCC(=O)N[C@H]1C[C@@H](O)[C@@H](NCCN)NC(=O)[C@@H]2[C@@H](O)CCN2C(=O)[C@H]([C@H](O)CCN)NC(=O)[C@H]([C@@H](O)[C@H](O)c2ccc(O)cc2)NC(=O)[C@@H]2C[C@@H](O)CN2C(=O)[C@H]([C@@H](C)O)NC1=O` (stereo partly specified) was tested. Which Potency [1] did it give?
**A.** The Potency was “inactive”.

**Q.** What about the Potency [2] of the same molecule?
**A.** Its Potency is “inactive”.

**Q.** What does the source list for `O=C(OCCN(CCO)CCO)c1ccccc1O`?
**A.** Potency [1]: inactive; Potency [2]: inactive

**Q.** What does the source list for `C[C@H]1C[C@H]2[C@H]3CCC4=CC(=O)C=C[C@]4(C)[C@@]3(F)[C@@H](O)C[C@]2(C)[C@@]1(OC(=O)c1ccccc1)C(=O)CO`?
**A.** Potency [1]: inactive; Potency [2]: inactive

**Q.** Which results are given for `COc1cc(N)cn[n+]1-c1ccccc1`?
**A.** Potency [1]: inactive; Potency [2]: inactive

**Q.** What does the source list for `Cc1c(OCC(F)(F)F)ccnc1C[S@@](=O)c1nc2ccccc2[nH]1`?
**A.** Potency [1]: 10.1 µM (active); Potency [2]: 10 µM (active)

**Q.** What does the source list for `CCCC[C@H](C)C[C@H](O)/C=C/[C@H]1[C@H](O)CC(=O)[C@@H]1CCCC/C=C/C(=O)O`?
**A.** Potency [1]: inactive; Potency [2]: inactive

**Q.** How did the Potency [1] turn out when `CCCCCCCCCCCCCCCC(=O)OCC(=O)[C@@]1(O)[C@H](C)C[C@H]2[C@@H]3CCC4=CC(=O)C=C[C@]4(C)[C@@]3(F)[C@@H](O)C[C@@]21C` was run?
**A.** The Potency was “inactive”.

**Q.** What about the Potency [2] of the same molecule?
**A.** Its Potency is “inactive”.

**Q.** For `CN(CC(O)CO)C(=O)c1c(I)c(NC(=O)C(CO)CO)c(I)c(C(=O)N(C)CC(O)CO)c1I` (stereo unspecified), which Potency [1] is on record?
**A.** The Potency was “inactive”.

**Q.** What about the Potency [2] of the same molecule?
**A.** The Potency was “inactive”.

**Q.** How did the Potency [1] turn out when `CCCCCCCCCCCCCCCC(=O)OC1C(SC)OC(C(NC(=O)C2CC(CCC)CN2C)C(C)Cl)C(O)C1O` (stereo unspecified) was run?
**A.** Its Potency is “inactive”.

**Q.** What about the Potency [2] of the same molecule?
**A.** Its Potency is “inactive”.

**Q.** How did the Potency [1] turn out when `COCC1=C(C(=O)OC(C)OC(=O)OC(C)C)N2C(=O)[C@@H](NC(=O)/C(=N/OC)c3csc(N)n3)[C@H]2SC1` (stereo partly specified) was run?
**A.** Its Potency is 9.04 µM (active).

**Q.** And the Potency [2]?
**A.** Its Potency is 10 µM (active).

**Q.** Which results are given for `Cn1c(=O)cc(N2CCC[C@@H](N)C2)n(Cc2cc(F)ccc2C#N)c1=O`?
**A.** Potency [1]: inactive; Potency [2]: inactive

**Q.** What does the source list for `CCN1CCC(=C2c3ccccc3CCc3ccccc32)C1C` (stereo unspecified)?
**A.** Potency [1]: inactive; Potency [2]: inactive

**Q.** How did the Potency [1] turn out when `CCCCC[C@@H](O)CC[C@H]1[C@@H]2Cc3cccc(OCC(=O)O)c3C[C@@H]2C[C@@H]1O` was run?
**A.** Its Potency is “inactive”.

**Q.** What about the Potency [2] of the same molecule?
**A.** Its Potency is “inactive”.

**Q.** With `CC1=CC(O)CC(C)(C)C1/C=C/C(C)=C/C=C/C(C)=C/C=C/C=C(C)/C=C/C=C(C)/C=C/C1=C(C)CC(O)CC1(C)C` (stereo unspecified) as the molecule, how does the Potency [1] read?
**A.** The Potency was “inactive”.

**Q.** What about the Potency [2] of the same molecule?
**A.** Its Potency is 12.6 µM (active).

Source: PubChem BioAssay (NCATS)
